# Results as given in the supplement of paper PMC10646978.
# ± gives the standard deviation.
# Test system: RAW-Dual (murine macrophage reporter line)
# Assay: NF-kB reporter (SEAP) activity fold change vs agonist alone; higher = enhanced NF-kB activity
# Settings: modulator concentration 10 µM; agonist: MPLA […]
# Summary of the method: (§1)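 RAW-Dual murine macrophage reporter cells were seeded at 50 000 per well in 384-well plates and pre-incubated 1 hour at 37 °C with compound pin-transferred to 10 μM final. After 1 hour, a PRR agonist was added and cells incubated overnight. Supernatant NF-κB (SEAP, QUANTI-Blue, 620 nm absorbance) and IRF (Lucia luciferase, QUANTI-Luc, luminescence) signals were divided by the mean agonist-only control on the same plate to give fold change. Two replicate plates were averaged, with errors by propagation.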
row,SMILES,NF-kB reporter
1,Oc1ccc(OCc2ccccc2)cc1,1.34 ± 0.095
2,O=C(NCC(O)Cc1ccccc1)Nc1ccc(F)cc1 (stereo not given),1.08 ± 0.064
3,CCC(=O)CC(O)(c1ccccc1)C(F)(F)F (stereo not given),1.02 ± 0.049
4,COc1ccc(C(C)=NNC(=O)Nc2ccccc2)c(OC)c1,0.932 ± 0.088
5,NS(=O)(=O)c1ccc(F)cc1,0.997 ± 0.11
6,Cc1ncsc1C(=O)NC1CCC(F)(F)CC1,0.991 ± 0.033
7,Cn1c2c(c3ccccc31)CCCC2NC=O (stereo not given),1.03 ± 0.09
8,O=C(NN=Cc1cccc(Cl)c1Cl)c1cc(O)cc(O)c1,1.07 ± 0.1
9,Cc1ccc(OCCOc2ncnc3ccccc23)c(Cl)c1,1.23 ± 0.049
10,Cc1ccsc1C(=CCCN1CCC[C@@H](C(=O)O)C1)c1sccc1C,0.972 ± 0.033
11,CNC(=O)[C@H](Cc1c[nH]c2ccccc12)NC(=O)[C@@H](CC(=O)NO)CC(C)C,1.07 ± 0.074
12,Clc1cccc(Nc2nc(-c3ccccn3)cs2)c1,0.597 ± 0.18
13,CN1CCN(CC(O)Cn2c3ccccc3c3ccccc32)CC1.O=C(O)C(=O)O (stereo not given),0.983 ± 0.093
14,CCOC(=O)c1c(N2C(=O)C3C4C=CC(O4)C3C2=O)sc2c1CCCC2 (stereo not given),0.77 ± 0.092
15,Cc1cc(OC2CN(C(=O)Cc3c[nH]c4ccccc34)C2)cc(=O)n1C1CC1,0.997 ± 0.11
16,O=C(CSC1CCCCC1)Nc1ccc(Br)cc1,1.1 ± 0.07
17,CN(C)C/C=C/C(=O)Nc1cc2c(Nc3ccc(F)c(Cl)c3)ncnc2cc1O[C@H]1CCOC1,0.266 ± 0.033
18,O=S(=O)(NCCn1ccn2nccc12)c1ccccc1Br,1.02 ± 0.065
19,CN(C)c1ccc(C=C(C#N)c2nc(-c3cc4ccccc4oc3=O)cs2)cc1,0.955 ± 0.079
20,N[C@@H](CC(=O)N1CCn2c(nnc2C(F)(F)F)C1)Cc1cc(F)c(F)cc1F,0.905 ± 0.058

row,SMILES,NF-kB reporter
1,COc1cc(C)n(CCNC(=O)c2ccccc2C(F)(F)F)c(=O)c1,1.12 ± 0.06
2,Cl.O=C1NCC2(CCN(CCc3ccccc3)CC2)O1,0.798 ± 0.082
3,CC1=NN(C(=O)OC(C)(C)C)C(O)(c2ccncc2)C1 (stereo not given),0.886 ± 0.084
4,O=c1c(O)c(-c2ccccc2)oc2cc(O)ccc12,1.43 ± 0.15
5,Cc1ccc(C)n1-c1ccc(C(=O)OCC(=O)c2ccc([N+](=O)[O-])cc2)cc1,1.31 ± 0.42
6,O=C(Cn1c(=O)oc2ccccc21)N1Cc2cncnc2C1,0.988 ± 0.065
7,Cc1ccc(C23CC4CC(CC(CN)(C4)C2)C3)cc1.Cl,1.95 ± 0.14
8,COc1ccc2c(c1)c(CC(=O)O)c(C)n2C(=O)c1ccc(Cl)cc1,0.951 ± 0.054
9,N#C[C@@H]1CCCN1C(=O)CNC12CC3CC(CC(O)(C3)C1)C2,0.862 ± 0.048
10,Nc1ncnc2c1ncn2C1OC(CO)C(O)C1O (stereo not given),1.29 ± 0.13
11,Cc1cn([C@@H]2C[C@@H](O)[C@H](CO)O2)c(=O)[nH]c1=O,1.01 ± 0.065
12,Cc1cc(OCC(O)Cn2cnc3ccccc32)ccc1Cl (stereo not given),1.14 ± 0.082
13,O=C1C(Cl)=C(N2CCCCC2)C(=O)N1c1cc(Cl)c(Cl)cc1Cl,0.857 ± 0.03
14,CS(=O)(=O)N(CC(=O)NCCSCc1cccc(Cl)c1)c1ccc(Cl)cc1,0.964 ± 0.044
15,O=C(CCCn1nc(-c2ccc(F)cc2)ccc1=O)Nc1cc(Cl)ccc1Cl,0.989 ± 0.11
16,N#CC(=Cc1cn(Cc2ccccc2Cl)c2ccccc12)c1nn(CCO)c(N)c1C#N,0.91 ± 0.058
17,O=C(O)CCCNC(=O)c1ccccc1C(=O)O,0.952 ± 0.093
18,CC(C)OCc1ccc(C(=O)Nc2nnc(C(C)C)s2)o1,0.961 ± 0.15
19,CC(=O)Oc1cccc2c1C(=O)c1c(OC(C)=O)cc(C(=O)O)cc1C2=O,1.01 ± 0.049
20,Cc1occc1C(=O)Nc1ccc(F)c(F)c1,1.11 ± 0.055

# Test system: RAW-Dual (murine macrophage reporter line)
# Assay: IRF reporter (Lucia luciferase) activity fold change vs agonist alone; higher = enhanced IRF activity
# Settings: modulator concentration 10 µM; agonist: 3'3'-cGAMP 10 ug/mL
# Summary of the method: as §1
row,SMILES,IRF reporter
1,Oc1ccc(OCc2ccccc2)cc1,0.665 ± 0.033
2,O=C(NCC(O)Cc1ccccc1)Nc1ccc(F)cc1 (stereo not given),1.04 ± 0.048
3,CCC(=O)CC(O)(c1ccccc1)C(F)(F)F (stereo not given),1.01 ± 0.14
4,COc1ccc(C(C)=NNC(=O)Nc2ccccc2)c(OC)c1,1.02 ± 0.063
5,NS(=O)(=O)c1ccc(F)cc1,0.977 ± 0.031
6,Cc1ncsc1C(=O)NC1CCC(F)(F)CC1,0.68 ± 0.034
7,Cn1c2c(c3ccccc31)CCCC2NC=O (stereo not given),0.93 ± 0.042
8,O=C(NN=Cc1cccc(Cl)c1Cl)c1cc(O)cc(O)c1,0.934 ± 0.079
9,Cc1ccc(OCCOc2ncnc3ccccc23)c(Cl)c1,0.916 ± 0.094
10,Cc1ccsc1C(=CCCN1CCC[C@@H](C(=O)O)C1)c1sccc1C,0.857 ± 0.056
11,CNC(=O)[C@H](Cc1c[nH]c2ccccc12)NC(=O)[C@@H](CC(=O)NO)CC(C)C,0.88 ± 0.035
12,Clc1cccc(Nc2nc(-c3ccccn3)cs2)c1,0.537 ± 0.092
13,CN1CCN(CC(O)Cn2c3ccccc3c3ccccc32)CC1.O=C(O)C(=O)O (stereo not given),0.609 ± 0.02
14,CCOC(=O)c1c(N2C(=O)C3C4C=CC(O4)C3C2=O)sc2c1CCCC2 (stereo not given),0.775 ± 0.038
15,Cc1cc(OC2CN(C(=O)Cc3c[nH]c4ccccc34)C2)cc(=O)n1C1CC1,1 ± 0.05
16,O=C(CSC1CCCCC1)Nc1ccc(Br)cc1,0.671 ± 0.022
17,CN(C)C/C=C/C(=O)Nc1cc2c(Nc3ccc(F)c(Cl)c3)ncnc2cc1O[C@H]1CCOC1,0.0559 ± 0.0049
18,O=S(=O)(NCCn1ccn2nccc12)c1ccccc1Br,0.989 ± 0.049
19,CN(C)c1ccc(C=C(C#N)c2nc(-c3cc4ccccc4oc3=O)cs2)cc1,0.86 ± 0.03
20,N[C@@H](CC(=O)N1CCn2c(nnc2C(F)(F)F)C1)Cc1cc(F)c(F)cc1F,0.908 ± 0.044

row,SMILES,IRF reporter
1,COc1cc(C)n(CCNC(=O)c2ccccc2C(F)(F)F)c(=O)c1,1.03 ± 0.055
2,Cl.O=C1NCC2(CCN(CCc3ccccc3)CC2)O1,0.672 ± 0.042
3,CC1=NN(C(=O)OC(C)(C)C)C(O)(c2ccncc2)C1 (stereo not given),0.979 ± 0.081
4,O=c1c(O)c(-c2ccccc2)oc2cc(O)ccc12,0.764 ± 0.026
5,Cc1ccc(C)n1-c1ccc(C(=O)OCC(=O)c2ccc([N+](=O)[O-])cc2)cc1,0.666 ± 0.044
6,O=C(Cn1c(=O)oc2ccccc21)N1Cc2cncnc2C1,0.921 ± 0.042
7,Cc1ccc(C23CC4CC(CC(CN)(C4)C2)C3)cc1.Cl,0.741 ± 0.031
8,COc1ccc2c(c1)c(CC(=O)O)c(C)n2C(=O)c1ccc(Cl)cc1,1.05 ± 0.034
9,N#C[C@@H]1CCCN1C(=O)CNC12CC3CC(CC(O)(C3)C1)C2,0.863 ± 0.06
10,Nc1ncnc2c1ncn2C1OC(CO)C(O)C1O (stereo not given),1.15 ± 0.043
11,Cc1cn([C@@H]2C[C@@H](O)[C@H](CO)O2)c(=O)[nH]c1=O,1.09 ± 0.18
12,Cc1cc(OCC(O)Cn2cnc3ccccc32)ccc1Cl (stereo not given),0.913 ± 0.035
13,O=C1C(Cl)=C(N2CCCCC2)C(=O)N1c1cc(Cl)c(Cl)cc1Cl,0.352 ± 0.026
14,CS(=O)(=O)N(CC(=O)NCCSCc1cccc(Cl)c1)c1ccc(Cl)cc1,0.904 ± 0.13
15,O=C(CCCn1nc(-c2ccc(F)cc2)ccc1=O)Nc1cc(Cl)ccc1Cl,1.06 ± 0.066
16,N#CC(=Cc1cn(Cc2ccccc2Cl)c2ccccc12)c1nn(CCO)c(N)c1C#N,0.909 ± 0.063
17,O=C(O)CCCNC(=O)c1ccccc1C(=O)O,1.04 ± 0.043
18,CC(C)OCc1ccc(C(=O)Nc2nnc(C(C)C)s2)o1,0.986 ± 0.051
19,CC(=O)Oc1cccc2c1C(=O)c1c(OC(C)=O)cc(C(=O)O)cc1C2=O,0.971 ± 0.068
20,Cc1occc1C(=O)Nc1ccc(F)c(F)c1,0.704 ± 0.042
